Among all 87,000 compounds or so, about 360 (0.41%) were called active. The sample as a whole holds a higher share of actives than the screen did. Unmarked numbers belong to inactive results. Cut-off read from the data, not from the text of the source: active = cytotoxicity above about 50%; inactive = the rest.
Experiment: cytotoxicity in HT1080 fibrosarcoma cells, cell-based, fluorescence readout (AID 620);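 note: cells exposed to compound overnight then 4 h with Alamar Blue; 0% = vehicle DMSO and 100% = killing control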
Conditions: HT1080 viability, at 10 µM, active compounds read high

| Compound | cytotoxicity |
| --- | --- |
| CC1=CC(C)(C)N(C(=O)CN2C(=O)c3ccccc3C2=O)c2ccccc21 | 12.7% |
| CCC1=Nc2cc(C(=O)NCCCOC)ccc2Sc2ccccc21 | 68.1% (active) |
| CCOc1ccc2nc3sc(C(=O)N4CCN(C)CC4)c(N)c3cc2c1 | -19.5% |
| O=C(Cc1n[nH]c(=O)c2ccccc12)OCC(=O)c1ccc2c(c1)OCCO2 | 60.4% (active) |
| Cc1ccc(Oc2ccc(S(=O)(=O)N3CCOCC3)cc2C(N)=O)c(-n2nc3ccccc3n2)c1 | 53.4% (active) |
| O=C(COc1cccc2ccccc12)N1CCN(c2ccccn2)CC1 | -9% |
| O=c1cc(-c2ccccc2)c2ccccc2[nH]1 | -2.5% |
| COc1ccc2nc3oc(C(=O)N4CCN(c5ccccc5F)CC4)cc3cc2c1 | -0.7% |
| CCOC(=O)CNC(=O)C(Cc1ccccc1)NS(=O)(=O)c1ccc2c(c1)CCC(=O)N2 (centres undefined) | 0.8% |
| CC1CCCCN1C(=O)CSc1ccc(-c2ccc(F)cc2)nn1 (centres undefined) | -10.9% |
| COc1cccc(-c2cc(C(=O)Nn3cnnc3)c3ccccc3n2)c1 | 11.6% |
| CCCCCOc1ccc(C(=O)C(c2ccccc2)N2CCOCC2)cc1 (centres undefined) | -2% |
| O=S(=O)(c1cccc(-c2nc3ccccc3s2)c1)N1CCOCC1 | -1% |
| CCn1c(SCc2ccccc2)nnc1-c1ccc(S(=O)(=O)N2CCCCC2)cc1 | -8.1% |
| Cc1ccc2c(c1)[C@@H]1CN(C)CC[C@@H]1N2S(=O)(=O)c1ccc(F)cc1 | 3.2% |
| O=C(Nc1ccc(NC(=O)C2CCCCC2)nc1)c1ccco1 | -0.2% |
| CCc1ccc2nc(SCC(=O)N3CC(=O)Nc4ccccc43)c(C#N)cc2c1 | -5.8% |
| OC(CCN1CCCC1)(c1ccccc1)C1CCCCC1 (centres undefined) | -2.5% |
| COCCCNC(=O)Cn1cc2c(n1)CCC(C)C2 (centres undefined) | -3.5% |
| Cc1nn(-c2ccccc2)c2sc(C(=O)OCN3C(=O)c4ccccc4C3=O)cc12 | -4% |
| COc1ccc(NC(=O)C(CC(C)C)NC(=O)c2ccccc2C)cn1 (centres undefined) | 0.6% |
| CC(=O)c1ccc(Oc2cc(C)nc(NCc3ccccc3)n2)cc1 | -1% |
| CN1/C(=C\C(=O)C(F)F)C(C)(C)c2ccccc21 | -3.2% |
| COC(=O)c1ccc(Oc2cc(C)nc(-n3nc(C)cc3C)n2)cc1 | 68.3% (active) |
| CC1=C(C)/C(=N\OS(=O)(=O)c2ccccc2)C=CC1=O | 70.2% (active) |

| Compound | cytotoxicity |
| --- | --- |
| CCNC(=O)COc1ccc(S(=O)(=O)Nc2ccccc2)cc1 | 2.5% |
| CCOC(=O)CSc1nc(-c2cccs2)nc2c1c(=O)n(C)c(=O)n2C | 1.5% |
| Cc1cc(=O)[nH]c(N2CCc3ccccc3C2)n1 | 1.4% |
| COc1cc(CNc2cc(C)ccc2C)cc(OC)c1OC | -14.1% |
| CCOc1ccc(-c2nc(S(=O)(=O)c3ccccc3)c(NCc3cccnc3)o2)cc1 | 0.3% |
| O=C(N1CCN(c2ccccn2)CC1)N1c2ccccc2Sc2ccccc21 | 59.7% (active) |
| CCCCOc1ccccc1NC(=O)Cn1c(-c2nonc2N)nc2ccccc21 | 24.5% |
| COC(=O)c1ccc(C(=O)OC)c(NC(=O)CSc2nc(-c3ccco3)cc(C(F)(F)F)n2)c1 | 5.6% |
| CCCS(=O)(=O)C(=C(Nc1ccc(OC)cc1)Nc1ccc(OC)cc1)S(=O)(=O)CCC | 7.4% |
| CCN(CC)c1ccc2c(c1)OC(N)=C(C#N)C2c1cccnc1 (centres undefined) | 67.5% (active) |
| CCSc1nnc(NC(=O)c2cccs2)s1 | -4.1% |
| CCOc1ccc(Nc2cc(C)nc(-n3nc(C)cc3C)n2)cc1 | 50.6% (active) |
| O=C(N/N=C/C(Br)=C\c1ccccc1)c1n[nH]c2c1CCC2 | 66.5% (active) |
| COC1=C(OC)c2ccccc2C(C(=O)O)N/C1=C(/C)Nc1ccncc1 (centres undefined) | -1% |
| FC(F)(F)c1cc(-c2ccco2)nc(-n2cnc3ccccc32)n1 | -14.2% |
| Cc1cc(C)cc(C(=O)N2CC(C)OC(C)C2)c1 (centres undefined) | -14.9% |
| CCN1C(=O)/C(=C\N2CCCc3ccccc32)SC1=S | 52.5% (active) |
| COc1cccc(/C(O)=C2\C(=O)C(=O)N(c3ccccn3)C2c2cccc(OC)c2OC)c1 (centres undefined) | 21.5% |
| OCCN1CCN(CCCN2c3ccccc3Sc3ccc(C(F)(F)F)cc32)CC1 | 91.7% (active) |
| Cc1nc2ccc(C(=O)c3ccccc3)cc2[nH]1 | -6.6% |
| COc1ccc(N2CCN(c3ncnc4nc[nH]c34)CC2)cc1 | -6.5% |
| O=C(N1CCOCC1)n1nnc2ccccc21 | -1.4% |
| CN(C)CCNS(=O)(=O)c1ccc(Cl)cc1 | -7.5% |
| CC(=O)N1CCc2cc(S(=O)(=O)NC(C(=O)Nc3nc(C)cs3)C(C)C)ccc21 (centres undefined) | 11.9% |
| CCOc1ccc(Br)cc1/C(C)=N\NC1=NCCN1 | 12.3% |

| Compound | cytotoxicity |
| --- | --- |
| CCOC(=O)/C(=C/Nc1ccccc1)[N+](=O)[O-] | -10.2% |
| COc1ccc(C2=NOC(C(=O)NC(C)C)C2)cc1 (centres undefined) | -5.6% |
| COc1ccc(C2=NOC(C(=O)NCc3ccco3)C2)cc1OC (centres undefined) | 46.5% |
| Cc1ccnc(NC(=O)c2cc(-n3cnnc3)ccc2Cl)c1 | 12.1% |
| CCOC(=O)c1[nH]c(C)c(C(=O)Nc2ccccc2C)c1C | 61.8% (active) |
| COC(=O)c1ccc(Oc2nc(C)cc(Oc3ccccc3)n2)cc1 | 11.3% |
| CCCn1c(=O)c2ccccc2n2c(SCC(=O)c3cc(C)n(CC4CCCO4)c3C)nnc12 (centres undefined) | 6.6% |
| CCc1ccc(C2(O)CC(C(F)(F)F)=NN2C(=O)Cc2ccc([N+](=O)[O-])cc2)cc1 (centres undefined) | 2.2% |
| Cn1c2ccccc2c2cc(C(=O)O)ccc21 | 6.9% |
| COc1ccc(N2CCN(C(=O)c3ccc(CS(=O)(=O)c4ccc(OC)cc4)o3)CC2)cc1 | -8.4% |
| CC(C)=CCC/C(C)=C/CCC(C)NCCN1CCNCC1 (centres undefined) | 6.9% |
| CCOc1ccccc1NS(=O)(=O)c1cccs1 | 56.5% (active) |
| O=C(CSCc1c(Cl)cccc1Cl)NCc1ccco1 | 6.4% |
| CC(=O)n1nc(-c2ccccc2)nc1NCc1ccc(F)cc1 | -1.3% |
| COc1ccc(Br)cc1/C(C)=N/NC1=NCCN1 | -8.6% |
| Cc1cc(C)c(S(=O)(=O)NCC2CCC(C(=O)NCCCN3CCOCC3)CC2)c(C)c1 (centres undefined) | 2.9% |
| CCOC(=O)N1CCN(c2c(N3CCN(c4ccccn4)CC3)c(=O)c2=O)CC1 | -3% |
| COc1ccc(S(=O)(=O)n2nc(-c3cc(OC)c(OC)c(OC)c3)cc2N)cc1OC | 1.5% |
| CCC(C)[C@H](NC(=O)NCc1cccs1)C(=O)O (some centres undefined) | 8.7% |
| Cc1ccc(NC(=O)Cn2nnc(-c3ccccc3NC(=O)c3cccs3)n2)cc1 | 61.8% (active) |
| CCOc1ccc(CSC2=NCCN2)cc1Cl | 12.8% |
| Cc1ccc2c(c1)[C@H]1OCC[C@H]1[C@@H](c1ccncc1)N2 | -2.2% |
| Cc1cc2nc(NC3=NCN(CCCN4CCOCC4)CN3)nc(C)c2cc1C | 4.7% |
| Cn1c(SCC(=O)NCCNC(=O)CSc2nnc(C(F)(F)F)n2C)nnc1C(F)(F)F | 5.9% |
| CCCOC(=O)c1[nH]c2c(c1C)C(=O)CC(c1ccc(OC)c(OC)c1)C2 (centres undefined) | 7.2% |

| Compound | cytotoxicity |
| --- | --- |
| CCOC(=O)C(C)Oc1cccc2c(=O)n(CC(=O)N3CCc4ccccc43)ccc12 (centres undefined) | 4.2% |
| CC(C)Cc1cc(C(=O)Nc2cc(Cl)ccc2Cl)no1 | 1.8% |
| C=CCn1c(N2C(=O)CC(Cc3ccccc3)C2=O)nc2ccccc21 (centres undefined) | 5.8% |
| CC(C(=O)N=c1sc2ccccc2n1C)N1C(=O)C2CC=CCC2C1=O (centres undefined) | -11% |
| O=C(c1cc2ccccc2oc1=O)N(Cc1cccs1)C1CCS(=O)(=O)C1 (centres undefined) | 3.4% |
| CCOc1ccc(N2C(=O)CSC23CCCCC3)cc1 | -10.8% |
| CCn1c(CSc2nc3ccccc3n2C)nc2ccccc21 | 27.6% |
| CCOCc1nnc(NC(=O)c2ccc(OC)cc2)s1 | 7.7% |
| COc1ccc(Nc2nc(N3CCCC3)c3ccccc3n2)cc1 | 19.5% |
| COc1cc(NC(=O)CN2C(=O)NC(C)(CC(C)C)C2=O)cc(OC)c1 (centres undefined) | -7.9% |
| CCc1nc2c(sc3nc4c(cc32)COC(C)(C)C4)c(=O)n1Cc1ccco1 | 1.2% |
| CCCCCCn1c2c(c(=N)c3c1CCC3)CCC2 | 12.4% |
| CC(=O)N(Cc1ccc(F)cc1)C1=C(NCc2ccccc2)C(=O)c2ccccc2C1=O | 92.6% (active) |
| CCOc1ccccc1NC(=O)CN(c1ccc(C)cc1)S(=O)(=O)c1c(C)noc1C | -3.3% |
| Cc1oc2c(c1C(=O)Nc1cccc(C(=O)O)c1)CCCC2 | 9.3% |
| CCCOc1ccc2nc(NC(=O)OC)[nH]c2c1 | 64.1% (active) |
| CCN(CC)S(=O)(=O)c1cccc(-c2nnc(SCC(=O)NC3CCCC3)n2N)c1 | -9.2% |
| Cc1cccc(NS(=O)(=O)Cc2ccccc2)n1 | -2.7% |
| CCOC(=O)N1CCN(S(=O)(=O)c2ccc(OCC)c(C)c2)CC1 | 4.4% |
| COC(=O)COc1ccc(S(=O)(=O)Nc2cc(OC)ccc2OC)cc1 | 2.6% |
| CCNC(=O)CSc1nnc(-c2ccc(OC)cc2)n1CC(C)C | -18.3% |
| CC1(C)OC(=O)N(c2ccccc2)C12C=Cc1cc(Br)ccc1O2 (centres undefined) | -10.5% |
| Cc1ccc(Nc2cc(C)nn2-c2nc(C)cc(C)n2)cc1 | -13.7% |
| COc1ccc(CC(=O)c2ccccc2C(=O)O)cc1 | -0.2% |
